# The campaign covered roughly 320,000 compounds. About 1,300 (0.41%) were called active. About 3% were inconclusive and are not listed. No rule for the calls is given here. A selection follows. Measured potencies and affinities stand elsewhere.
# Experiment: growth inhibition of non-replicating M. tuberculosis (AID 488890);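 also: plate controls were DMSO cells for no effect and high antibiotic wells for full effect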
# Conditions: Mycobacterium tuberculosis non-replicating, at 25 µM, stronger effect = higher value
row,SMILES,inhibition [%]
1,Nc1nc(SCc2ccc(Cl)cc2Cl)n[nH]1,1.74
2,CCCc1nc(SCc2ccc(Cl)cc2Cl)n[nH]1,2.74
3,Cc1cccc2nc(CNC(=O)C3CCC(=O)N(Cc4ccccc4F)C3)cn12 (stereo unspecified),-13.7
4,CC(C)n1c(SCC(=O)Nc2ccc(F)cc2)nnc1C1CC1,-1.85
5,Cc1nn(C(=O)CCC(=O)NCc2ccc(OC(C)C)cc2)c2ccccc12,-4.46
6,CN(C#N)c1nccc(-c2cccs2)n1,19
7,COc1ccc(N/C=C/C(=O)c2ccc(Cl)cc2)cc1,45.2
8,COc1ccc(C(=O)NNC(=O)Nc2ccc(Cl)cc2)cc1,-7.99
9,Cc1ccc(C(=O)/C=C\NCc2ccccc2)cc1,37.6
10,Cc1ccc(N/C=C/C(=O)c2ccc(C)cc2)cc1,19.2
11,COc1ccc(C(=O)NCC(=O)NCC(=O)OCc2ccc(Cl)cc2)cc1,-0.72
12,COc1ccc(CCNC(=O)c2ccc(Cl)cc2)cc1,74.1
13,COC(=O)c1sc2nc(N3CCCCC3)c3c(c2c1N)CCCC3,1.1
14,COC(=O)C1=C(C)OC(N)=C(C#N)C1c1ccc(OC)c(CSc2ccccn2)c1 (stereo unspecified),10.8
15,Cc1ccn2c(=O)nc(SCC(=O)N3CCCC3)nc2c1,8.52
16,O=C(CN1CCCCC1)N/N=C/c1ccc(Cl)cc1Cl,-4.16
17,O=C1CCC(=O)N1CNc1cccnc1,3.84
18,COc1ccc(NCN2C(=O)CCC2=O)cc1,61
19,COc1ccccc1-c1cn(C(C)(C)C)nc1C,-1.55
20,O=C(N/N=C/c1cccc(C(F)(F)F)c1)c1ccc(O)cc1,16.8
21,O=C(N/N=C/c1cc(Br)c(O)c(Br)c1)c1cccc(C(F)(F)F)c1,21
22,C[C@H](CO)N1C[C@H](C)[C@@H](CN(C)S(=O)(=O)c2cn(C)cn2)Oc2ccc(NC(=O)NC3CCCCC3)cc2C1=O,-8.37
23,Cc1ccc(S(=O)(=O)N2CCOCC2)cc1C(=O)N1CCN(c2ccc(C(F)(F)F)cn2)CC1,7.63
24,CCCOc1cc(C)c(S(=O)(=O)NCc2cccs2)cc1C,6.87
25,Cc1cc(NCCO)nc(-n2nc(C)cc2C)n1,39.2

row,SMILES,inhibition [%]
1,CNc1cc(C)nc(-n2nc(C)cc2C)n1,77.6
2,COc1ccc(Nc2cc(C)nc(N3CCOCC3)n2)cc1,11.6
3,CCOc1ccc(Nc2cc(C)nc(N3CCOCC3)n2)cc1,4.96
4,COC1(c2cc(-c3ccccc3)nc(N)n2)CCCCC1,39.4
5,CC1CN(C(C)C(=O)NC(c2ccccc2)c2ccccc2)CC(C)O1 (stereo unspecified),-1.17
6,Cc1cc(NC(=O)CSc2nnnn2-c2ccc(C)c(C)c2)no1,-1.12
7,O=C(C1CCCN(S(=O)(=O)c2ccc(Br)cc2)C1)N1CCOCC1 (stereo unspecified),-4.37
8,COCCn1cnc2c1c(=O)[nH]c(=O)n2Cc1ccccc1,-2.83
9,O=c1c2c(nc3c(-c4cccc(Br)c4)c[nH]n13)CCCC2,76.9
10,Cc1[nH]n2c(=O)c3c(nc2c1-c1ccc(F)cc1)CCCC3,18.2
11,N#Cc1c[nH]n2c(=O)c3c(nc12)CCC3,-2.17
12,Cc1[nH]n2c(=O)c3c(nc2c1-c1cccc2ccccc12)CCC3,61.6
13,Cc1ccc(S(=O)(=O)/N=C(/Nc2ccc(F)cc2F)c2ccc(F)cc2)cc1,-16.3
14,CC(Oc1ccc(Cl)cc1Cl)C(=O)Nc1ncccn1 (stereo unspecified),61.7
15,Cc1cccc(C)c1OC(=O)CCN1C(=O)C2C3C=CC(C4CC34)C2C1=O (stereo unspecified),67.5
16,Cc1ccc(SCC(=O)NCC2COc3ccccc3O2)cc1 (stereo unspecified),29.9
17,Cc1ccc2oc(=O)c(/C=C(\O)C(C)(C)C)nc2c1,-1
18,Cc1ccc2oc(=O)c(/C=C(\O)CC(C)C)nc2c1,-17.2
19,CC(C)(C)/C(O)=C/c1nc2ccccc2[nH]c1=O,-2.24
20,C/C(O)=C/c1nc2ccccc2[nH]c1=O,1.47
21,c1ccc2oc(CCc3nc4ccccc4o3)nc2c1,-3.04
22,CCS(=O)(=O)CCSc1nc2ccccc2o1,-14.9
23,Cc1ccc(C(=O)CN2C(=O)NC3(CCCCCC3)C2=O)c(C)c1,-9.85
24,CCOc1ccc(-c2nnc3sc(COc4ccc(Cl)cc4)nn23)cc1,-1.47
25,CS(=O)(=O)Nc1cccc(C2=NN(C(=O)c3ccccc3Cl)C(c3ccccc3O)C2)c1 (stereo unspecified),30.8

row,SMILES,inhibition [%]
1,CC1CCN(S(=O)(=O)c2cccc(C(N)=O)c2)CC1,0.16
2,CCn1c(CCCCc2n[nH]c(=S)n2CC)n[nH]c1=S,-11.8
3,CC(=O)Nc1ccc(NC(=O)C2CCN(C(=O)NC3CCCCC3)CC2)cc1,-3.9
4,Cn1nc(C(=O)NNC(=O)C2CSC3(C)CCC(=O)N23)c2ccccc2c1=O (stereo unspecified),-11.1
5,Cc1ccc2[nH]c(C)c(CCNC(=O)c3c(N)no[n+]3[O-])c2c1,28.6
6,O=C(NCCCn1ccnc1)c1cc2cc([N+](=O)[O-])ccc2oc1=O,-4.48
7,COC(=O)c1ccc(-c2csc(NC(=O)C3=COCCO3)n2)cc1,34.1
8,CC(C)NC(=O)c1cc(=O)n(C)c(=O)n1C,1.53
9,Cc1nn(C)c(Oc2ccc(Cl)cc2)c1C(=O)O,5.18
10,O=S(=O)([N-]c1nc2ccccc2nc1-n1cc[n+](Cc2ccccc2)c1)c1ccc(Br)cc1,8.51
11,Cc1cccn2c(=O)c3cc(C(=O)N4CC(C)CC(C)C4)sc3nc12 (stereo unspecified),0.79
12,CSc1nc2c(c(=O)[nH]c(=O)n2C)n1Cc1ccccc1,4.61
13,CC(C)Cn1c(NCCN(C)C)nc2c1c(=O)[nH]c(=O)n2C,-11.4
14,Cc1cc(C)n(-c2nc3c(c(=O)[nH]c(=O)n3C)n2CC(C)C)n1,0.87
15,Cn1c(=O)[nH]c(=O)c2c1nc(N)n2Cc1ccccc1,-16.3
16,O=C(Nc1nnc(S(=O)(=O)N2CCCC2)s1)c1cccc([N+](=O)[O-])c1,43.7
17,NC(=O)c1ccc[n+](Cc2ccccc2)c1,-8.91
18,CC(C)(C)C1CCC(C(=O)Nc2ccccc2)CC1 (stereo unspecified),77.8
19,CCN1CCCC1CNC(=S)Nc1ccc(C(C)=O)cc1 (stereo unspecified),16.8
20,COc1cc(/C=C2\N=C(C)OC2=O)cc(OC)c1OC,-3.11
21,COc1cc(/C=C2\SC(c3ccc(C)cc3)=NC2=O)cc(OC)c1OC,16.6
22,CCCC1CC(C)(C(=O)CSc2n[nH]c(-c3ccccc3)n2)OC1=O (stereo unspecified),-9.58
23,CCOc1nc2ccccc2cc1/C=C/C(=O)O,16.5
24,Cc1ccc(N2C(=O)CC(N3CCSCC3)C2=O)c(C)c1 (stereo unspecified),66.2
25,O=C1CC(N2CCSCC2)C(=O)N1c1ccccc1 (stereo unspecified),17.6

row,SMILES,inhibition [%]
1,COc1ccc(C(=O)O/N=C(/c2cccs2)C(C)(C)C)cc1,35.7
2,COc1ccc(-c2nnc(NC(=O)Cc3ccccc3)s2)c(OC)c1,6.43
3,O=C(Nc1nncs1)c1cc2c(s1)CCC2,2
4,COc1ccc(CCNc2nc(-c3cccnc3)cs2)cc1OC,-6.11
5,Cc1cccc(Nc2nc(-c3cccs3)cs2)n1,3.92
6,O=C(Nc1nc(-c2ccncc2)cs1)c1ccco1,-9.61
7,O=C(CCS(=O)(=O)c1ccccc1)Nc1nc(-c2cccs2)cs1,75.7
8,COc1ccc(CCNc2nc(-c3ccncc3)cs2)cc1OC,15.7
9,Cc1cccc(Nc2nc(-c3ccc(F)cc3)cs2)n1,18.9
10,O=C(CCS(=O)(=O)c1ccccc1)Nc1nc(-c2ccc(F)cc2)cs1,0.28
11,O=C(Nc1nc(-c2ccccc2)cs1)c1ccco1,11.8
12,O=C1CC(/C=C/c2ccc([N+](=O)[O-])cc2)=Nc2ccccc2N1,30.3
13,Cc1ccc(C)c(N2N=C(C(=O)O)CCC2=O)c1,-0.55
14,Cc1cc(N2CCN(c3ccccc3)CC2)n2nnnc2n1,-6.03
15,O=C(c1nc2ccccn2c1CNCCCn1nnc2ccccc21)N1CCOCC1,-59.9
16,O=C(CSc1nnc(-c2ccncc2)o1)Nc1ccccc1Cl,-10.3
17,Cc1cc(C)cc(N(CCC#N)C(=O)CSc2ncnc3sccc23)c1,7.69
18,Cc1ccc(C(=O)N[C@H](C(=O)N2CCN(c3ccccc3F)CC2)C(C)C)cc1,9.21
19,COc1ccc2cc(C(=O)C3CCCN(C(=O)c4snnc4C)C3)ccc2c1 (stereo unspecified),16.9
20,O=C(O)c1ccc2noc(-c3ccccc3)c2c1,26.3
21,COc1ccc(CNC(=O)CN(C(=O)CCC(=O)Nc2ccccn2)c2ccccc2OC)cc1,10.4
22,c1ccc(Nc2nc(-c3ccncc3)cs2)cc1,0.69
23,c1ccc(-c2csc(Nc3cccnc3)n2)nc1,24.5
24,CC(C)(C)[C@H](N)C(=O)N[C@H]1CCC2C3CC=C4C[C@@H](O)CC[C@]4(C)C3CC[C@@]21C (stereo partly specified),67.1
25,CC(C)OC(=O)c1cc(C(=O)c2cc(Br)ccc2O)coc1=N,76.9

row,SMILES,inhibition [%]
1,COC(=O)c1cc(C(=O)c2cc(Cl)ccc2O)coc1=N,36
2,CC(=O)Nc1nnc(-c2ccco2)o1,4.52
3,Cc1ccccc1C(=O)Nc1nnc(-c2ccco2)s1,-20.8
4,O=C(Cc1ccccc1)Nc1nnc(-c2ccco2)o1,-4.54
5,COc1cc(OC)cc(-c2nnc(NC(=O)CCS(=O)(=O)c3ccccc3)o2)c1,78.9
6,CCCCN(C(=O)CSCC(=O)Nc1ccc(OC)cc1)c1c(N)n(Cc2ccccc2)c(=O)[nH]c1=O,33
7,Cc1ccc[n+](CC(=O)Nc2nc3ccccc3s2)c1,2.08
8,CN(C(=O)CN1CC=C(c2ccccc2)CC1)c1c(N)n(Cc2ccccc2)c(=O)[nH]c1=O,8.33
9,CN(C(=O)COC(=O)Cc1c(Cl)cccc1Cl)C1CCS(=O)(=O)C1 (stereo unspecified),-4.22
10,CCCCCC(=O)Nc1ccc2ccccc2c1,58.5
11,CCC(=O)Nc1ccc2ccccc2c1,14.1
12,CCCCn1c(N)c(N(Cc2ccccc2OC)C(=O)c2ccc(N3CCCC3=O)cc2)c(=O)[nH]c1=O,18.9
13,N#CCSc1ncccc1-c1nc2ccccc2[nH]1,-0.28
14,c1ccc(Nc2cccc3c(Nc4ccccc4)cccc23)cc1,42.5
15,COc1ccc(Nc2ccccc2C(=O)O)cc1,3.87
16,Cc1ccc(Nc2cccccc2=O)cc1,16.8
17,COc1ccc(Nc2cccccc2=O)cc1,3.01
18,Nc1cccc(Nc2ccccc2)c1,2.41
19,Nc1ccccc1Nc1cccc(C(F)(F)F)c1,47
20,Cc1ccc(Nc2ccccc2)cc1,1.99
21,c1ccc(Nc2ccccc2)cc1,6.24

# Reference: PubChem BioAssay AID488890 (Southern Research Specialized Biocontainment Screening …, 2010)
